PMC7862700, “An all-to-all approach to the identification of sequence-specific readers for epigenetic DNA modifications on cytosine”

How the values were obtained:
Experiment in all cases: DAPPL (digital affinity profiling via proximity ligation, sequencing); 10 mM Tris-HCl pH 7.5, 50 mM NaCl, 1 mM DTT, 4% glycerol, room temperature, 30 min; GST-TFs on glutathione beads, 16-mer random dsDNA library, 0.1% formaldehyde crosslink after washing; high values mean tight binding
Settings in all cases: protein: recombinant; tags: N-terminal GST; dsDNA, one strand shown
[1] = target: T1, ELK1 (Homo sapiens, UniProt P19419 1-428)
T1 sequence: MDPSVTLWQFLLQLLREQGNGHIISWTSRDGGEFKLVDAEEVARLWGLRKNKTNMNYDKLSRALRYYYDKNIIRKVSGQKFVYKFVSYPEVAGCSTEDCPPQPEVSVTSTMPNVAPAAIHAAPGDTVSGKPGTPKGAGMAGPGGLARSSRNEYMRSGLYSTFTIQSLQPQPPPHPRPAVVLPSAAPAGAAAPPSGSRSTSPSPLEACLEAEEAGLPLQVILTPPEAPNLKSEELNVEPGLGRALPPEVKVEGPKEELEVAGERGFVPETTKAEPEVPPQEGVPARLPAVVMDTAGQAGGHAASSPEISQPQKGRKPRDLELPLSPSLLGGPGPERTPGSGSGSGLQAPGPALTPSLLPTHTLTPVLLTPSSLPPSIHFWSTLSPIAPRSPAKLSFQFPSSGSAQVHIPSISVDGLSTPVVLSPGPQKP
Summary of the method: (§1)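 A tag-only sample was pooled with DNA-barcoded human transcription factors that had been expressed in yeast as GST fusions and captured on glutathione beads. The pools were incubated for 30 min at room temperature with 200 nmole of a random double-stranded 16-mer DNA library in Tris/NaCl/DTT/glycerol buffer, then washed, crosslinked with 0.1% formaldehyde, proximity-ligated (BsaI/T4 ligase, 1 h, 37 °C), PCR-amplified and sequenced on an Illumina NextSeq500. Binding signal is each hexamer's read frequency for a factor divided by its frequency for the tag-only sample.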

[2] = target: T2, GABPA (Homo sapiens, UniProt Q06546 1-454)
T2 sequence: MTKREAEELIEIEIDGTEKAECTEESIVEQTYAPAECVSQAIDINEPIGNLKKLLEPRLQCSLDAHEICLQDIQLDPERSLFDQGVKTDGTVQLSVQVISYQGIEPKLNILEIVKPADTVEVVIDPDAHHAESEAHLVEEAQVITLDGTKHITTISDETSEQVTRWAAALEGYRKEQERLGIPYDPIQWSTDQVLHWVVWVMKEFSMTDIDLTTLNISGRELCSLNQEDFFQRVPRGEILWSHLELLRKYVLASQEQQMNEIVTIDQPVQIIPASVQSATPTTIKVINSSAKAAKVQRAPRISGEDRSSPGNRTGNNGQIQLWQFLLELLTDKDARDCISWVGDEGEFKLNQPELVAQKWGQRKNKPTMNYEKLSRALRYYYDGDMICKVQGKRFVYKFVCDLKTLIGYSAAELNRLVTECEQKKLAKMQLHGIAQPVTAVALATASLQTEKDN
Summary of the method: as §1

[3] = target: T3, ERG (Homo sapiens, UniProt P11308 1-479)
T3 sequence: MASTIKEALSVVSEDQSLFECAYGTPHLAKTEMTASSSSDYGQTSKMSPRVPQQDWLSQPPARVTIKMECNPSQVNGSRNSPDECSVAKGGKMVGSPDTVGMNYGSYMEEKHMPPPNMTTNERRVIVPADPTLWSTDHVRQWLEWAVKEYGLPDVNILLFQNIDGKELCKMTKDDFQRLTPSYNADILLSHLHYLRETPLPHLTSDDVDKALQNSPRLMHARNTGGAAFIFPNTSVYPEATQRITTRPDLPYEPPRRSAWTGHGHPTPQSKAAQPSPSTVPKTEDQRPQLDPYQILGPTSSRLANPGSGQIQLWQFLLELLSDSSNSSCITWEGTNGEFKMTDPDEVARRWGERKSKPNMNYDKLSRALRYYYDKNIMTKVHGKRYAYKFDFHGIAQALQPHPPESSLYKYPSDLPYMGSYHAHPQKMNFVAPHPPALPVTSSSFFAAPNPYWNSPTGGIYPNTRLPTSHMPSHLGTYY
Summary of the method: as §1

[4] = target: ELF1 (Homo sapiens, UniProt P32519 1-619)
Sequence of ELF1 (P32519 whole entry): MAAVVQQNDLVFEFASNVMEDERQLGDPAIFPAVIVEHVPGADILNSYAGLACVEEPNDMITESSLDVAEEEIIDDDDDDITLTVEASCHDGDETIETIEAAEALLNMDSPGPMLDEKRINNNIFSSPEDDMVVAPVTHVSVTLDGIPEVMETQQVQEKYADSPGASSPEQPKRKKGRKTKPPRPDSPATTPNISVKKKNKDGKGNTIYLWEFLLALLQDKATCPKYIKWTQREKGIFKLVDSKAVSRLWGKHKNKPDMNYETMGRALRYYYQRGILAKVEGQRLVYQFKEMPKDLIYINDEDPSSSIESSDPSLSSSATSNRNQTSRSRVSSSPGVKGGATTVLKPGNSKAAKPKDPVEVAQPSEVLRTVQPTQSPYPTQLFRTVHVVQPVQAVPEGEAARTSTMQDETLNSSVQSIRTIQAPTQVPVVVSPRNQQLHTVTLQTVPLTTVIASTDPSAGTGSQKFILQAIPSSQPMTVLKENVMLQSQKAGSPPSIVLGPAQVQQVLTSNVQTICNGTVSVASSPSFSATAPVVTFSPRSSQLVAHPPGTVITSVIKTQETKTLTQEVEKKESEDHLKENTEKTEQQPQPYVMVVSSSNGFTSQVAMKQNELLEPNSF
Summary of the method: as §1

[5] = target: T4, EHF (Homo sapiens, UniProt Q9NZC4 1-300)
T4 sequence: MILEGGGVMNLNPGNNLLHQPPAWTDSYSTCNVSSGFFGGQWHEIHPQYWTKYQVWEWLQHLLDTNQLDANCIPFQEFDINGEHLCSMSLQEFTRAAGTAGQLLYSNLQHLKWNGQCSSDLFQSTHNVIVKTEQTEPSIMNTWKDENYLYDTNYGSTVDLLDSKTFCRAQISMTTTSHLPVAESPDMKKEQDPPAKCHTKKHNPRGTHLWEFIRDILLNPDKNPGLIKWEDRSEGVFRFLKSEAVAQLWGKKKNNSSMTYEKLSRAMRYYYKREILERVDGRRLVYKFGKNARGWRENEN
Summary of the method: as §1

[6] = target: SPIB (Homo sapiens, UniProt Q01892 1-262)
Sequence of SPIB (Q01892 whole entry): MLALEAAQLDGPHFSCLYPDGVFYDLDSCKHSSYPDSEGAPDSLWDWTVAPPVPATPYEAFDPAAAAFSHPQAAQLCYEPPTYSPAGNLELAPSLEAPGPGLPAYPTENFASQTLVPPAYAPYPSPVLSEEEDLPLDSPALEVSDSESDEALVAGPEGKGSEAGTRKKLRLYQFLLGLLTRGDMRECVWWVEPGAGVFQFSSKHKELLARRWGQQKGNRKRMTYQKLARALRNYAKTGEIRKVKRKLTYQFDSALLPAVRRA
Summary of the method: as §1

[7] = target: T5, FEV (Homo sapiens, UniProt Q99581 1-238)
T5 sequence: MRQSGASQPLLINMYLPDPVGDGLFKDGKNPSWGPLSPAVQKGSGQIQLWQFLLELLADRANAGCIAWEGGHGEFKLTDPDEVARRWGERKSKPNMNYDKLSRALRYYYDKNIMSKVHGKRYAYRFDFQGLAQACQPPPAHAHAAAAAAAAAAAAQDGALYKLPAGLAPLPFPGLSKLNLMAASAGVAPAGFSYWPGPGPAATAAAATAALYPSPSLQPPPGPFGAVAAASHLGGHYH
Summary of the method: as §1

[8] = target: ETV5 (Homo sapiens, UniProt P41161 1-510)
Sequence of ETV5 (P41161 whole entry): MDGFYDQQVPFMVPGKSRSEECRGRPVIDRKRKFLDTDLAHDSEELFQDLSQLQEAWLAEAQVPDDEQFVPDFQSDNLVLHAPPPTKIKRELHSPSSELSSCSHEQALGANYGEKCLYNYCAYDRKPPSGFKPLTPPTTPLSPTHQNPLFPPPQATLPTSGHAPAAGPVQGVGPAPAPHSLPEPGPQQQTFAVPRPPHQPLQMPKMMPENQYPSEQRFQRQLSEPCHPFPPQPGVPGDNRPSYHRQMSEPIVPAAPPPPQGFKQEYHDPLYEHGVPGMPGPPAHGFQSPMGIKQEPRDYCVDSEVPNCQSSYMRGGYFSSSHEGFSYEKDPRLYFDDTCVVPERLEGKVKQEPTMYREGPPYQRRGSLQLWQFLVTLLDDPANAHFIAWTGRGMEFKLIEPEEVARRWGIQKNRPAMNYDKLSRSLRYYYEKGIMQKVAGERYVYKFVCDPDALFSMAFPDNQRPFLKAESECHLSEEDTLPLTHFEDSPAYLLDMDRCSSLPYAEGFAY
Summary of the method: as §1

[9] = target: ELF4 (Homo sapiens, UniProt Q99607 1-663)
Sequence of ELF4 (Q99607 whole entry): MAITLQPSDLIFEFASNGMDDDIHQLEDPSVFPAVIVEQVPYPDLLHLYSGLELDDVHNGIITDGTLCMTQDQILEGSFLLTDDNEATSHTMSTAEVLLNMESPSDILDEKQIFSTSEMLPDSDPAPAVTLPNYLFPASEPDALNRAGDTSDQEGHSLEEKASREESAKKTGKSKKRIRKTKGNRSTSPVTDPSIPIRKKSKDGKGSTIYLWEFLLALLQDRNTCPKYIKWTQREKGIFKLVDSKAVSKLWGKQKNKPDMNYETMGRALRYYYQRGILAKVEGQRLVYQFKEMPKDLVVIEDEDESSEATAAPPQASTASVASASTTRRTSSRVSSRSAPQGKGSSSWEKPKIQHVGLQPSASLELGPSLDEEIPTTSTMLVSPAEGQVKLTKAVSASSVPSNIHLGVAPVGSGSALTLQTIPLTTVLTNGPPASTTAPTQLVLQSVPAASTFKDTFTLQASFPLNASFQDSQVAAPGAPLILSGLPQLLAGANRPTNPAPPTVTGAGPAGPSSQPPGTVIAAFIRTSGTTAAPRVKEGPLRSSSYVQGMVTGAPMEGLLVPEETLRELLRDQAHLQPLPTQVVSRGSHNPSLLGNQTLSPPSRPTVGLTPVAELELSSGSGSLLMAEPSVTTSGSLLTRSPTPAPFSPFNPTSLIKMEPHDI
Summary of the method: as §1

TGCGCC
binding signal [1]: 1.21 fold enrichment (6-mer frequency, TF over GST control)
binding signal [2]: 1.19 fold enrichment (6-mer frequency, TF over GST control)
binding signal [3]: 1.2 fold enrichment (6-mer frequency, TF over GST control)
binding signal [4]: 1.14 fold enrichment (6-mer frequency, TF over GST control)
binding signal [5]: 1.08 fold enrichment (6-mer frequency, TF over GST control)
binding signal [6]: 1.27 fold enrichment (6-mer frequency, TF over GST control)
binding signal [7]: 1.16 fold enrichment (6-mer frequency, TF over GST control)
binding signal [8]: 1.04 fold enrichment (6-mer frequency, TF over GST control)
binding signal [9]: 1.19 fold enrichment (6-mer frequency, TF over GST control)
